Measurements as given in PubChem BioAssay.

The compounds below were run on Inhibin beta A chain (activin A) (assay: INHBA (activin A) binders on microarrays, primary screen, biochemical, small-molecule microarray, 635 nm fluorescence scan (AID 1107;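 note: mouse activin A protein probed at 4.33 µg/mL on printed slides; score merges bound-protein fluorescence near 667 nm with spot signal-to-noise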)). Conditions: small-molecule microarray binding, higher = more signal.

Going from `CN1C(=O)C2C=CC(C(O)c3c(F)cccc3Cl)N(Nc3ccccc3)C2C1=O` (centres undefined) to `CC(C)C(O)C1C=CC2C(=O)N(C)C(=O)C2N1Nc1ccccc1` (centres undefined), the composite z-score falls from 0.909 to 0.742.

Compared with `CCCC=C(CCC)[C@@H](NP(=O)(c1ccccc1)c1ccccc1)c1ccc(C(F)(F)F)cc1`, `C[C@]1(C(=O)NC2CC2)c2ccccc2C(=O)N(Cc2ccc(OC(F)(F)F)cc2)[C@H]1c1ccc(CO)cc1` is higher in composite z-score: 0.589 for the first, 0.781 for the second.

Going from `O=C1O[C@@H](c2ccccc2)[C@@H](c2ccccc2)N2[C@@H](c3ccc(O)cc3)[C@]3(C(=O)Nc4ccc(C#CCCO)cc43)[C@@H](C(=O)NC[C@H](O)c3ccccc3)[C@H]12` to `COCCOC(=O)N1C(=O)[C@@]2(c3cc(C#Cc4ccc(OC)cc4)ccc31)[C@H](C(=O)NC[C@H](O)c1ccccc1)[C@H]1C(=O)O[C@H](c3ccccc3)[C@H](c3ccccc3)N1[C@@H]2c1ccc(O)cc1`, the composite z-score rises from -0.926 to 0.033.

First: CCN(CC)c1ccc(N2CC=CC34O[C@@H]5/C=C\CCC(C)OC(=O)C5[C@H]3C(=O)N(CCO)[C@@H]4C2=O)cc1 (some centres undefined)
Second: O=C1OCCC=C[C@H]2OC34C=CCN(c5ccc(Cl)cc5)C(=O)[C@H]3N(CCCCCO)C(=O)[C@@H]4C12 (some centres undefined)
The composite z-score of the first is higher: 0.907 for the first, 0.883 for the second.

Going from `Cc1ccc(S[C@]2(C(=O)NCCN3CCOCC3)CC(=O)N(Cc3ccccc3C(F)(F)F)[C@@H]2c2ccc(CO)cc2I)cc1` to `COc1ccc(CCNC(=O)[C@@]2(Sc3ccc(C)cc3)CC(=O)N(Cc3cc(C(F)(F)F)cc(C(F)(F)F)c3)[C@@H]2c2ccc(CO)cc2I)cc1`, the composite z-score rises from 0.446 to 0.533.

Compared with `C=CCNC(=O)[C@@H]1[C@H]2C(=O)O[C@H](c3ccccc3)[C@H](c3ccccc3)N2[C@H](c2ccc(OCCO)cc2)[C@@]12C(=O)N(C(=O)OCCOC)c1ccc(C#CC3=CCCCC3)cc12`, `COCCOC(=O)N1C(=O)[C@@]2(c3cc(C#CC4(O)CCCCCC4)ccc31)[C@H](c1ccccc1OCCO)N1[C@H](c3ccccc3)[C@H](c3ccccc3)OC(=O)[C@H]1[C@@H]2C(N)=O` is lower in composite z-score: 0.726 for the first, -0.132 for the second.

First: COC(=O)[C@@]1(Cc2ccccc2)[C@H]2c3cc(C(=O)N4CCCC4)[nH]c3C[C@H]2CN1C(=O)c1ccccc1
Second: COC(=O)[C@@]1(Cc2ccc(OC)cc2)[C@H]2c3cc(C(=O)N4CCCC4)n(CCc4cc5ccccc5[nH]4)c3C[C@H]2CN1C(=O)c1ccccc1
The composite z-score of the first is higher: 0.916 for the first, 0.881 for the second.

First: C=CCOC(=O)[C@@H]1[C@H]2C(=O)O[C@H](c3ccccc3)[C@H](c3ccccc3)N2[C@H](c2ccc(OCCOC(=O)[C@H]3C[C@H]4C(=O)N[C@@H](CCCC[N+](C)(C)C)C(=O)N4[C@H]3c3ccc(O)cc3)cc2)[C@@]12C(=O)Nc1ccc(I)cc12
Second: COc1ccc(C#Cc2ccc3c(c2)[C@]2(C(=O)N3)[C@H](C(=O)N3CCc4cc(OC)c(OC)cc4C3)[C@H]3C(=O)O[C@H](c4ccccc4)[C@H](c4ccccc4)N3[C@@H]2c2ccc(O)cc2)cc1
The composite z-score of the first is higher: 0.467 for the first, -0.214 for the second.

First: COc1c(C)cc(-c2cc3c(c(Cc4ccccc4)n2)[Si](C(C)C)(C(C)C)OC3)cc1C
Second: COC(=O)C1(Cc2ccccc2)C=C2C(=C(C(C)C)C(=O)C2C)CN1 (centres undefined)
The composite z-score of the first is lower: 0.137 for the first, 1.35 for the second.

Going from `CC(=O)N1Cc2ccccc2C[C@]2(N=C(c3ccc(OCCCO)cc3)O[C@@H]2c2ccccc2)C1=O` to `C=CC[C@@]1(C(=O)O)N=C(c2ccc(OCCCO)cc2)O[C@@H]1c1ccccc1`, the composite z-score falls from 0.503 to -0.361.

Compared with `CCOC(=O)[C@@H]1[C@@H]2C(=O)N(CC)C(=O)[C@@H]2C[C@@H]1Sc1ccccc1`, `CN(C)CCCCNC(=O)[C@H]1C[C@H]2C(=O)N[C@@H](CCCCN(C)C)C(=O)N2[C@H]1c1cccc(OCCO)c1` is higher in composite z-score: 0.0622 for the first, 0.0714 for the second.

Compared with `COc1ccc(NN2C(C(O)c3ccccn3)C=CC3C(=O)N(C4CCCCC4)C(=O)C32)cc1` (centres undefined), `CC(C)(C)OC(=O)CC[C@]1(C(=O)O)N=C(c2ccc(OCCCO)cc2)O[C@H]1c1ccccc1` is higher in composite z-score: 0.627 for the first, 0.734 for the second.
